Compound activity deposited in PubChem BioAssay by National Center for Advancing Translational Sciences (NCATS).
ATXN2 expr inh – Primary qHTS for Inhibitors of ATXN expression; HEK-293 ATXN2-luciferase reporter, luminescence, 24 h; Potency, µM (top dose mostly 57 µM), for the others: at the top dose activity change, negative = inhibition, usual class: inhibitors; 360,000 tested, 0.72% active; also: % is scaled to controls: 0 for no effect and ±100 for the full control effect; nearly all actives have a fitted effect of over 55% in size
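qHTS (up to 57 uM final) was run with 24 h compound exposure of reporter cells at 37 °C. Each well was multiplexed: SteadyGlo luminescence measured ATXN2-luciferase expression after a fluorogenic Gly-Phe-AFC viability readout (25 uM final).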
ATXN viability – Viability Counterscreen for Primary qHTS for Inhibitors of ATXN expression. 400,000 tested, 0.49% active. S2 cells (HEK-293 line with an ATXN2-luciferase reporter) viability, CellTiter-Fluor protease fluorescence, 24 h. Potency, µM (series often up to 56.7 µM), usual class: cytotoxic; also: nearly all actives have a fitted effect of over 40% in size
RORg inh – qHTS for inhibitors of ROR gamma transcriptional activity; 310,000 tested, 5.4% active; AID 2551, 2010; Drosophila S2 Gal4-RORgamma UAS-luciferase reporter, 20 h; Potency, µM (series often up to 53.6 µM), without a hit: at the highest dose activity change, negative = inhibition, actives largely listed as inhibitors; also: % is scaled to controls: 0 for no effect and ±100 for the full control effect; nearly all actives have a fitted effect of over 60% in size
Target sequence (P51450 whole entry, looked up, the tested form may be a part): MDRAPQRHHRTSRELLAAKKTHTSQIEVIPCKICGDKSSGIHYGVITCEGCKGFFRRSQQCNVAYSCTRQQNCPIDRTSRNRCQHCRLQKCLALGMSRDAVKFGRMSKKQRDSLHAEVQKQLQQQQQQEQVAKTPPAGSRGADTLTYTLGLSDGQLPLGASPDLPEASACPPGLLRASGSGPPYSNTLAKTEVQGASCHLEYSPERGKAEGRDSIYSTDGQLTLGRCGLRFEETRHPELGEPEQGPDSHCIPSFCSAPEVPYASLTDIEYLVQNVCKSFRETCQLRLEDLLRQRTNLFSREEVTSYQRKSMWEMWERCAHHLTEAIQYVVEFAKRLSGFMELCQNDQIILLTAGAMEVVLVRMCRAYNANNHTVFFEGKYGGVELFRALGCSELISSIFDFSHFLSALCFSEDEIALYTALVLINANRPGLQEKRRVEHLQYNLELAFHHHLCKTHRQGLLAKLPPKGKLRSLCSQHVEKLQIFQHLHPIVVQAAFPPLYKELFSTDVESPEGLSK
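Compounds are pin-transferred onto Drosophila Schneider cells expressing a copper-inducible Gal4–ROR gamma transactivation domain fusion. After 1 hr, copper sulfate is added to 700 uM final; luciferase is read 20 hr later.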
TGFb inhibitor – qHTS for Inhibitors of TGF-b; AID 588855, 2011; HepG2 CAGA-GFP TGF-b/SMAD3 reporter, GFP fluorescence, 18 h; TGF-beta stimulated, 500 pg/mL final; 410,000 tested, 1.2% active; Potency, µM (highest dose often 46.1 µM), for inactives: top-dose activity, negative = inhibition, hits mostly inhibitors; also: % is scaled to controls: 0 for no effect and ±100 for the full control effect; nearly all actives have a fitted effect of over 65% in size
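Per well, imaged GFP fluorescence of HEPG2 CAGA-GFP cells gives the signal; cells get compound, then TGF-beta (500 pg/mL final), 18 h at 37 degrees C; %Activity versus -TGF-beta and +DMSO controls.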
HepG2 tox – qHTS for Inhibitors of TGF-b: Cytotox Counterscreen; Potency, µM (top dose mostly 46.1 µM), inactives show at the highest dose activity change, negative = cytotoxicity, actives largely listed as cytotoxic; HepG2 CAGA-GFP viability, ATP luminescence, 18 h; AID 588856, 2011; 410,000 tested, 0.76% active
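HepG2 CAGA-GFP cells (1000/well, DMEM with 1% FBS) received compound, then TGF-beta at 500 pg/mL final, and were incubated 18 hours at 37 degrees C. Viability was read by CellTiter-Glo luminescence. Media-only wells were set as complete cell-killing and DMSO as no toxicity.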
VP16 counter – VP16 counterscreen qHTS for inhibitors of ROR gamma transcriptional activity; Drosophila S2 Gal4-VP16 UAS-luciferase, luminescence, 20 h; Potency, µM (doses to about 53.6 µM), for inactives: at the highest dose activity, negative = inhibition, most hits filed as inhibitors; 310,000 tested, 3.5% active; AID 2546, 2010;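 also: Gal4-VP16 expression switched on by copper sulfate through the metallothionein promoter; % is scaled to controls: 0 for no effect and ±100 for the full control effect; nearly all actives have a fitted effect of over 50% in size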
Starred values were filed as active, the others as inactive; i = inactive; u = inconclusive; x = no result shown; [ ] = another dose, or the depositor's remark. In the library only some 6.1% were active in any assay of this set; here they are far more common. Calls follow the shape of the dose curve; as a rule, active = well fitted curve in the direction sought with a large enough effect; inconclusive = small, poorly fitted or top-dose-only effect, or another doubt; inactive = no such curve, though single readings can be large; an effect the other way counts as inactive or inconclusive. Potency is read from the fitted curve at half-maximal effect.

SMILES | ATXN2 expr inh | ATXN viability | RORg inh | TGFb inhibitor | HepG2 tox | VP16 counter
CC1=C(C(=O)OCc2ccccc2)C(c2ccc3ccccc3c2)NC(=O)N1CCCC(=O)O (centres undefined) | 4% | i | 11µM* | 10% | 2% | -4%
CCOC(=O)c1c(C)oc2ncnc(N3CCN(c4ccccc4OC)CC3)c12 | -13% | i | x | 1% | 7% | x
CC(C)c1ccc(C(O)c2nc3ccccc3n2C)cc1 (centres undefined) | x | i | -15% | -23% | -19% | -16%
CC1=C(C(=O)OCc2ccccc2)C(c2ccc3ccccc3c2)NC(=O)N1CCCCCC(=O)O (centres undefined) | 15% | i | 7.9µM* | -12% | -13% | -1%
O=C(OCC(=O)N1CCCCC1)c1cc2ccccc2cc1O | 36% | i | 6% | 9% | -1% | -16%
C=CCOC(=O)CSCC(NC(=O)OC(C)(C)C)C(=O)OCC (centres undefined) | -25% | i | 8.9µM* | 5% | 1% | 11µM*
Cc1cc(C)cc(NC(=S)N2CCCC2)c1 | 2% | i | 13µM* | 1% | -1% | u
CC(NC(=S)Nc1ccc(OC(F)F)c(Cl)c1)C(C)(C)C (centres undefined) | 14%[11.3 µM] | i | 2.8µM* | 13µM* | -36% | 13µM*
Cc1ccc(S(=O)(=O)N2[C@@H](c3ccccc3)C(C(=O)O)=CC[C@H]2c2ccc(C(C)C)cc2)cc1 | 2% | i | x | 16µM* | -31% | x
COc1ccc(CC(=O)Nc2ccc(-c3nc4ccccc4s3)cc2Cl)cc1OC | -22% | i | x | u | -31% | x
C/C(CC(=O)Nc1cccc(Cl)c1)=N\NC(=O)Cc1ccc(Cl)cc1 | -11% | i | u | -16% | -33% | u
COc1ccc(OC)c(S(=O)(=O)Nc2ccc(C)c(C)c2)c1 | 9% | i | u | -1% | -14% | u
Cc1ccc(C2C(C#N)=C(N)Oc3n[nH]c(-c4cccs4)c32)s1 (centres undefined) | 1% | u | 10µM* | 8% | -17% | -22%
O=C(N/N=C/c1cc(Br)c(Br)o1)C(O)c1ccccc1 (centres undefined) | -17% | i | -1% | -10% | -27% | -9%
C[C@@H]1CCCCO[C@@H](CN(C)Cc2ccc(Cl)c(Cl)c2)[C@@H](C)CN([C@H](C)CO)C(=O)c2cc(NC(=O)CCC(F)(F)F)ccc2O1 | u | u | x | u | -25% | x
Cc1ccc(CNS(=O)(=O)c2ccc3[nH]c4c(c3c2)CCCC4)cc1 | 6% | i | x | u | -18% | x
COCCNC(=S)N/N=C/c1ccc([N+](=O)[O-])cc1 | -20% | i | u | 0% | -6% | u
Cc1cc(C)n(-c2nc3ccccc3c(=O)n2OCC(C)C)n1 | 2% | i | u | 6% | -12% | 2%
O=C(O)/C=C/C(=O)Nc1ccccc1SC(F)(F)F | 2% | i | -138% | 1% | 3% | 10µM*
Cc1csc(NC(=O)CSc2nnc(-c3cc(C)on3)o2)n1 | x | i | 14µM* | -24% | -26% | 14µM*
Cc1cc(Br)ccc1SCC(=O)N1CCN(S(=O)(=O)c2ccccc2)CC1 | -2% | i | u | 0% | -21% | 7.1µM*
COc1cc2[nH]c(=S)n(C3CC3)c(=O)c2cc1OC | 3% | i | 3.5µM* | 1% | -34% | 18µM*
O=C(CSc1nc2ccccc2n1CCc1ccccc1)c1ccc(O)c(O)c1 | -7% | i | 7.9µM* | u | 5% | u
O=c1c2sc3ccccc3c2n(Cc2ccccc2F)c(=O)n1Cc1ccccc1 | -5% | i | x | 7% | 0% | x
CC(C)(C)c1ccc(C(=O)Nc2cccc3c(=O)[nH][nH]c(=O)c23)cc1 | 15% | x | u | -10% | 17% | 3.5µM*
